Hit rate of the full screen: of about 220,000 compounds, about 530 (0.24%) were called active. Only a selection was taken, and actives are over-represented in it overall. Measured potencies and affinities stand elsewhere. Values without a mark were called inactive. Cut-off read from the data, not from the text of the source: active = inhibition above about 13%; inconclusive = no clear call, values can overlap the other calls; inactive = below that.

For this test, the target named is Bifunctional protein GlmU (Mycobacterium tuberculosis (strain ATCC 25618 / H37Rv)) (UniProt P9WMN3). The test is described as follows: inhibition of mycobacterial GlmU enzyme – biochemical, glucosamine-1-phosphate acetyltransferase (AID 1376).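 Note: 0% = complete reaction with vehicle and 100% = reaction without substrate.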 The note with it: M. tuberculosis GlmU acetyltransferase enzyme assay; stronger effect = higher value;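 tested at 30 µM in the primary screen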.
Bifunctional protein GlmU (Mycobacterium tuberculosis (strain ATCC 25618 / H37Rv)), sequence (P9WMN3 whole entry, looked up): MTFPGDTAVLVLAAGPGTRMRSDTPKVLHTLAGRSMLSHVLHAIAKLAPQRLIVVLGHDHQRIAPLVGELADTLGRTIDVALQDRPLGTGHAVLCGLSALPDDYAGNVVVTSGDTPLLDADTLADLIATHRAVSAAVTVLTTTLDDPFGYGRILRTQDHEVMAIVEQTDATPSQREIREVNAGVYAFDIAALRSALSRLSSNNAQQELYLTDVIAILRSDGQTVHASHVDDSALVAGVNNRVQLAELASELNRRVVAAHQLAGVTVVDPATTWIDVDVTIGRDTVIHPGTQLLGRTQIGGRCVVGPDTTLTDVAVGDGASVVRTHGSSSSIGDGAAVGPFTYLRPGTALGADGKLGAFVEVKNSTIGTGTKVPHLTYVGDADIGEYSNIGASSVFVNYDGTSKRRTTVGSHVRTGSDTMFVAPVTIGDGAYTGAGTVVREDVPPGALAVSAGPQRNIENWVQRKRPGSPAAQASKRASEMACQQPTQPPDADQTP
On to `COc1ccc2c(c1)CCc1c(C(=O)N3CCc4ccccc4C3)noc1-2`, for which the inhibition was 5.33%.

Consider `CC(C)(C)c1ccc(/C=N/Nc2cccc(C(=O)O)c2)cc1`, for which the inhibition is -6.54%.

Turning to `CCCCCCOC(=O)CCc1c(C)nc(N)[nH]c1=O`, the inhibition is 1.43%.

In the case of `Cc1cccc(N2CCN(C(=O)N3CCCCC3)CC2)c1C`, the inhibition is 4.08%.

With `CCc1nnc(NC(=O)CSc2nc3c(c(=O)n2C)SC(C)C3)s1` (stereo not given), the inhibition is 3.46%.

On to `CCN(CC)S(=O)(=O)c1cc(NC(=O)Cc2n[nH]c(=O)c3ccccc23)ccc1C`, for which the inhibition is 7.13%.

With `O=C(O)/C=C/c1ccc([N+](=O)[O-])o1`, the inhibition is -1.44%.

Turning to `CCOC(=O)C1=C(C)Nc2nc3ccccc3n2C1c1ccc(O)cc1` (stereo not given), the inhibition was 6.95%.

For the molecule `Cc1ccccc1-n1c(-c2ccoc2C)n[nH]c1=S`, the inhibition is 5.31%.

As to `O=C(Cc1ccccc1[N+](=O)[O-])NCc1ccc2c(c1)OCO2`, the inhibition was 14% (active).

Regarding `Cc1ccc(N2C(=O)c3cccc4c(C(=O)O)ccc(c34)C2=O)cc1`, the inhibition was -2.11%.

For the molecule `CCS(=O)(=O)N1CCN(CC(=O)NC2CCCCC2)CC1`, the inhibition is 2.03%.

Take `C(=N/N1CCN(c2ccccc2)CC1)/c1ccncc1`: the inhibition was -0.53%.

`CCc1ccc(C(=O)CN2CCSC2=N)cc1`: the inhibition was -4.03%.

Regarding `CC(NCC(O)COCc1ccc(Cl)cc1)c1ccccc1` (stereo not given), the inhibition was -4.31%.

For `CC(C)(O)C#Cc1ccc(CN2CCN(Cc3ccccc3)C(CCO)C2)s1` (stereo not given), the inhibition is 3.34%.

In the case of `C#CCOc1ccc2c(C)cc(=O)oc2c1`, the inhibition is 13.2% (active).

Consider `CC12CCC(C/C1=N\OC(=O)c1ccc(F)cc1)C2(C)C` (stereo not given), for which the inhibition was 1.74%.

Consider `Cc1ccc(-n2c(C)cc(/C=c3/sc4nc5ccccc5n4c3=O)c2C)cc1`, for which the inhibition was 0.75%.

Take `CN1C(=O)NC(=O)/C(=C/c2ccc(C(=O)O)cc2)C1=O`: the inhibition is 2.77%.

For `C/C=C1/CN2[C@@H]3C4CO[C@@H]3c3c([nH]c5cc(OC)ccc35)[C@@H]2CC14` (stereo not given in full), the inhibition is 4.24%.

For the molecule `CC(C)CC12CN3CCN(CC(C3)/C1=N/O)C2`, the inhibition is 0.59%.

On to `Cc1ccccc1Nc1nc(N)nc(COC(=O)c2ccccc2)n1`, for which the inhibition is 6.9%.

For the molecule `CC(=O)N1C(Nc2ccc(Cl)cc2)CCN1c1ccccc1` (stereo not given), the inhibition was 13.2% (active).

Turning to `CCOC(=O)C1=C(c2ccccc2)NC(SCC(=O)NC2CCCCC2)=C(C#N)C1c1ccco1` (stereo not given), the inhibition is 2.37%.

On to `COc1cccc(NC(=O)CN(C)C(C)C(=O)Nc2cc([N+](=O)[O-])ccc2Cl)c1` (stereo not given), for which the inhibition was -8.73%.

`O=C(NCc1n[nH]c(=S)n1-c1cccc(C(F)(F)F)c1)c1ccc(S(=O)(=O)N2CCCC2)cc1`: the inhibition is -1.04%.

Consider `COc1ccc(C(=O)NC(Oc2ccccc2)C(Cl)(Cl)Cl)cc1` (stereo not given), for which the inhibition is 46.8% (active).

Take `COC(=O)C(O)(NC(=O)OCc1ccccc1)C(F)(F)F` (stereo not given): the inhibition was 13.5% (active).

For the molecule `COc1cc(S(=O)(=O)N2CCOCC2)ccc1NC(=O)CSc1nnc(N)s1`, the inhibition is 10.7%.

Take `Cn1cccc1/C=C1/C(=O)NC(=O)N(Cc2ccccc2)C1=O`: the inhibition was -0.82%.

As for `C=CCOc1ccc(Br)cc1/C=C1/SC(=Nc2ccc(C(=O)O)cc2)NC1=O`, the inhibition is 15.9% (active).

As for `O=C(O[C@@H]1OC2COC(=O)c3cc(O)c(O)c(O)c3-c3c(cc(O)c(O)c3O)C(=O)O[C@@H]([C@H]1O)[C@@H]2O)c1cc(O)c(O)c(O)c1`, the inhibition was 30.4%.

For `CC1CN(C(=O)c2ccncc2)CC(C)O1` (stereo not given), the inhibition was 2.56%.

Take `O=c1[nH]c(CSc2ncc(C(F)(F)F)cc2Cl)nc2cc(C(F)(F)F)ccc12`: the inhibition was -1.09%.

On to `Cc1nc(Nc2ccccc2)sc1C(=O)Nc1ccccc1`, for which the inhibition is 2.24%.

Regarding `Cc1ccc(NC(=O)CN2C(=O)NC3(CCc4ccccc43)C2=O)cc1Cl` (stereo not given), the inhibition was 2.43%.

Turning to `CC(C)OC(=O)c1cccc(C(=O)Nc2cccc(NC(=O)c3cccc(C(=O)OC(C)C)n3)n2)n1`, the inhibition was 2.69%.

As to `Nc1nc(N)c(N=Nc2ccc(C(=O)O)cc2)c(N)n1`, the inhibition is 13.1% (active).

As to `O=C1[C@H]2C(c3ccccc3)=NN(c3ccccc3)[C@H]2C(=O)N1c1ccccc1`, the inhibition is 14.2% (active).

On to `CC1(C)CC(=O)C2=C(C1)NC(=O)CC2c1ccc(N(CCC#N)CCC#N)cc1` (stereo not given), for which the inhibition is -4.28%.

`CC(c1ccccc1)C1CC(=O)N(c2ccc(C(=O)O)cc2)C1=O` (stereo not given): the inhibition is -1.47%.

As for `Cc1ccccc1NC(=O)CN1C(=O)S/C(=C\c2ccc(-c3cc(C(=O)O)ccc3C)o2)C1=O`, the inhibition was 19.2%.

Take `CCOC(=O)C1C(=O)NC(SCC(N)=O)=C(C#N)C1c1ccccc1OCC` (stereo not given): the inhibition is 5.97%.

Take `FC(F)(F)c1ccccc1NC(=S)N/N=C1\CC2CC=CC12` (stereo not given): the inhibition is -4.32%.

As for `Cc1cc([N+](=O)[O-])ccc1N=Nc1c(N)[nH]n(-c2ccccc2)c1=O`, the inhibition was -3.05%.

Consider `Cc1cc2nc(-c3ccc(SCc4ccc(C#N)cc4)nc3)[nH]c2cc1C`, for which the inhibition is 0.22%.

For the molecule `Brc1ccc(CSc2ccc3nnc(-c4ccccn4)n3n2)cc1`, the inhibition is -0.66%.

In the case of `CN1C(=O)NC(=O)/C(=C/c2ccc([N+](=O)[O-])s2)C1=O`, the inhibition was -1.9%.

On to `Cc1nc(NC(=O)CCCC(=O)Nc2nc(C)c(C)s2)sc1C`, for which the inhibition is 13.9% (active).

Consider `N#CCCn1cc(C(=O)Nc2ccccc2Br)c(-c2cc3ccccc3o2)n1`, for which the inhibition was -0.21%.

Turning to `CCOc1ccc(CNC(=O)CCS(=O)(=O)Cc2ccc(C)cc2)cc1OC`, the inhibition is 2.73%.

As to `O=C(O)c1cc(O)c2c(c1)C(=O)c1cc(O)cc(O)c1C2=O`, the inhibition was 13.3% (active).

Consider `CCCc1ccc(C(=O)NNC(=O)c2ccc(Br)cc2)cc1`, for which the inhibition is 1.63%.

In the case of `O=C1CCN(c2ncccc2[N+](=O)[O-])CC1`, the inhibition is -2.93%.

As to `O=C(O)c1ccc(-n2cccc2/C=C2/NC(=O)N(c3ccccc3)C2=O)cc1`, the inhibition was 14.4% (active).

Regarding `COc1ccc(/C=N/N(Cc2ccccc2)c2ccccc2)cc1O`, the inhibition is 6.68%.

For the molecule `CCNCCNc1ccc(Cl)cc1[N+](=O)[O-]`, the inhibition was 0.23%.

Turning to `Cc1occc1-c1n[nH]c(=S)n1-c1ccccc1`, the inhibition was 12.8% (active).

As for `N#Cc1c(-c2ccccc2)nc(SCC(=O)Nc2ccccc2)[nH]c1=O`, the inhibition is 3.28%.

Take `O=C1Cn2c(nc3ccccc32)N1c1cccc(C(F)(F)F)c1`: the inhibition is 0.84%.

With `COc1cccc(C2C=C(c3ccc(Br)s3)Nc3ncnn32)c1OC` (stereo not given), the inhibition was 0.77%.

As for `Cc1cc(C)c(C#N)c(SCC(=O)c2ccccc2)n1`, the inhibition was 2%.

As for `CC(=O)c1ccc(S(=O)(=O)N2CCNCC2)cc1`, the inhibition was 1.28%.

Take `CN1CCN(C(=S)Nc2ccccc2Cl)CC1`: the inhibition was 7.2%.

Regarding `O=C(Nc1ccccc1Br)C1CCN(C(=O)Cc2ccccc2)CC1`, the inhibition was -6.58%.

Consider `CC1=C(C#N)c2nc(N)c(C#N)c(C)c2/C1=C\c1ccc(OCC(=O)O)c(Cl)c1`, for which the inhibition was 4.55%.

For the molecule `Cc1ccc(C)c(N2C(=N)S/C(=C\c3ccc(-c4ccccc4C(=O)O)o3)C2=O)c1`, the inhibition was 13.1% (active).

As for `Cc1ccc(-n2c(Cc3ccccc3)nnc2SCC(=O)NNC(=O)Cc2ccccc2)cc1`, the inhibition was 2.04%.

`O=C(c1coc(=O)c(Br)c1)N1CCC(C(O)(c2ccccc2)c2ccccc2)CC1`: the inhibition was -1.06%.

With `Cc1ccc(C2=N/C(=C\N(C)C)C(=O)O2)cc1`, the inhibition was 1.44%.

In the case of `COc1cccc(C2Nc3c(F)cc(Br)cc3C3C=CCC32)c1OC` (stereo not given), the inhibition was 0.44%.

On to `O=C1c2ccccc2S(=O)(=O)c2cc(C(=O)N3CCN(C(=O)c4ccccc4)CC3)ccc21`, for which the inhibition is -2.8%.

Regarding `Cc1sc2nc(C3CCCCC3)nc(SCC(=O)N3CC(=O)Nc4ccccc43)c2c1C`, the inhibition was -0.32%.

Consider `COc1ccc(-c2noc(CSc3nc(-c4ccccc4)cc(=O)[nH]3)n2)cc1OC`, for which the inhibition is 2.31%.

For orientation: inhibition means the change of the read-out against control, counted positive when it falls.

Source of the values: PubChem BioAssay AID1376 (SRMLSC, 2008).
